# According to PubChem BioAssay AID651937 (The Scripps Research Institute Molecular Screening Center, 2012):
# The other results are listed elsewhere or left out. Calls of active or inactive are those of the source. No stated cut-off is given here; in the data, active means IC50 below about 9 µM; inactive means the rest.
# Assay: binders of control antibody PGV04, dose response, counter-screen for PG9 antibody binder project, biochemical, TR-FRET, distinct HIV envelope site (AID 651937)
# Details: TR-FRET binding to control antibody PGV04
row,Compound,IC50
1,COc1ccc(-c2c(C)nn3c(N4CCC(C(=O)N5CCCCC5)CC4)cc(C)nc23)cc1OC,56.5 µM (inactive)
2,S=c1[nH]c2ccccc2c2ccccc12,36.4 µM (inactive)
3,O=C(Oc1ccccc1)Oc1ccc2c(c1)oc(=O)c1ccccc12,2.5 µM (active)
4,O=C(Nc1nnc(-c2ccccc2F)s1)c1ccccc1F,14.3 µM (inactive)
5,COC(=O)C1=C(C)N(Cc2ccccc2C(F)(F)F)C(=NCc2ccc(OC)cc2)NC1c1cccc(C(F)(F)F)c1 (configuration not stated),> 67 µM (inactive)
6,CC1(C)Cc2ccccc2-c2[nH]c(=S)[nH]c(=O)c21,38.1 µM (inactive)
7,Cc1cccc(Nc2nc3c(S(=O)(=O)c4ccccc4)nnn3c3ccccc23)c1C,2.86 µM (active)
